High-throughput results: PubChem, National Center for Advancing Translational Sciences (NCATS)
This excerpt belongs to a sample that is enriched for hits.
DT40 TDP1 no CPT: qHTS for Inhibitors of human tyrosyl-DNA phosphodiesterase 1 (TDP1): qHTS in cells in absence of CPT | DT40 Tdp1-/- hTDP1 cells, no CPT, ATP luminescence, 48 h | AID 686978, 2013 | Potency, µM (titrated, usually from 46.2 µM), for inactives: top-dose activity change, negative = growth inhibition, hits mostly inhibitors | 15% of 420,000 active; note: potency is the fitted concentration of half-maximal effect; nearly all actives have a fitted effect of over 55% in size
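DT40 Tdp1-/-;hTDP1 cells, no CPT (DMSO vehicle only), 400 cells/well; compounds pin-transferred; ≥48 hr, 37 °C; CellTiter-Glo 30 min RT dark, luminescence read.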
IL-1B inflam inh: qHTS for Inhibitors of Inflammasome Signaling: IL-1-beta AlphaLISA Primary Screen; THP-1 LPS/ATP IL-1B secretion, AlphaLISA, 16 h; hits give low values; activity change, % at 57.5 µM; 4.7% of 360,000 active; in the data active = activity change below about -50%; inconclusive = mostly about -30% to -49%
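THP-1 cells pretreated 1 hr with compounds (up to 57.5 uM final), then stimulated with LPS (250 ng/mL final) plus ATP (1.25 mM final); secreted IL-1B measured by AlphaLISA after 16 hr, decreased signal indicating inhibition.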
HT1080-NT tox: qHTS for induction of synthetic lethality in tumor cells producing 2HG: qHTS for the HT-1080-NT fibrosarcoma cell line | HT-1080-NT fibrosarcoma viability, CellTiter-Glo ATP luminescence, 48 h | Potency, µM (top dose mostly 46.1 µM), without a hit: top-dose activity, negative = less viability, actives largely listed as cytotoxic | 1.6% of 360,000 active;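 note: NT is the 2HG producing partner of a matched IDH1 knockdown line; potency is the fitted concentration of half-maximal effect; 0% = DMSO-treated cells and -100% = media-only wells without cells; nearly all actives have a fitted effect of over 55% in size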
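Viability of the 2HG-overproducing fibrosarcoma line after 48 hours of compound exposure at 37 degrees C was determined by luminescence with CellTiter-Glo, and concentration-effect curves were then fitted and categorized.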
12-LOX inh: Primary qHTS assay for inhibitors of human arachidonate 12S-lipoxygenase (ALOX12): Round 2. Polyunsaturated fatty acid lipoxygenase ALOX12 (Homo sapiens), P18054. purified 12hLO, xylenol orange hydroperoxide absorbance. Potency, µM (highest dose often 108 µM), for inactives: at the top dose activity change, negative = inhibition, hits mostly inhibitors. 1.1% of 580,000 active. AID 1671190, 2021; note: potency is the fitted concentration of half-maximal effect
Target sequence (P18054 whole entry, looked up): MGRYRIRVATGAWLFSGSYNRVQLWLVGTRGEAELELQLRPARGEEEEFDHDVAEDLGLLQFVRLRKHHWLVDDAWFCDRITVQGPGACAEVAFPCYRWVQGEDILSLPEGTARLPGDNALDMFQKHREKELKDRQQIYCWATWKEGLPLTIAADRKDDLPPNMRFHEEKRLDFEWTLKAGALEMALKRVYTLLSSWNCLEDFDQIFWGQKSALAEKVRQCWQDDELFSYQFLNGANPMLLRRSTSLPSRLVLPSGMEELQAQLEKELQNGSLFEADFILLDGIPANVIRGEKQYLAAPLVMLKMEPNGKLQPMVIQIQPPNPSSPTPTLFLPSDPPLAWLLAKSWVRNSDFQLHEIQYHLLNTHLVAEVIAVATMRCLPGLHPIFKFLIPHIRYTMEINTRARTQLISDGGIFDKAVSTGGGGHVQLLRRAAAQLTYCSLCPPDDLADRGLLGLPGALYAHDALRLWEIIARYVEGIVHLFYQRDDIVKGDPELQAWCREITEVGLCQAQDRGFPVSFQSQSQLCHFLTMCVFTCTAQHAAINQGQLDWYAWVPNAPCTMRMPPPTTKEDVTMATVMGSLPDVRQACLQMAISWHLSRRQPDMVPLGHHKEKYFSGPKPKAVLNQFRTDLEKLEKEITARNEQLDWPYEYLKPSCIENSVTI
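Hydroperoxide product was detected by ferrous iron/xylenol orange as the 573 to 405 nm absorbance ratio. Arachidonic acid at 40 uM (final) was turned over for 30 min at room temperature by 150 nM human 12hLO, pH 7.0 Hepes buffer, after 15 min compound preincubation.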
DT40 TDP1 CPT: qHTS for Inhibitors of human tyrosyl-DNA phosphodiesterase 1 (TDP1): qHTS in cells in presence of CPT; Potency, µM (doses to about 46.2 µM), for the others: at the top dose activity change, negative = growth inhibition, hits mostly inhibitors; 12% of 420,000 active; chicken DT40 Tdp1-/-;hTDP1 cells + 20 nM CPT, ATP luminescence, 48 h; AID 686979, 2013; note: potency is the fitted concentration of half-maximal effect; nearly all actives have a fitted effect of over 55% in size
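Cell growth measured by CellTiter-Glo luminescence after a minimum 48 h, 37 C compound exposure with 20 nM CPT in Tdp1-knockout DT40 cells stably expressing hTDP1, seeded 400/well; qHTS titration format.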
HT1080 IDH1KD tx: qHTS for induction of synthetic lethality in tumor cells producing 2HG: qHTS for the HT-1080-IDH1KD cell line; AID 686971, 2013; 2% of 360,000 active; Potency, µM (highest dose often 46.1 µM), for the others: at the highest dose activity, negative = toxicity, actives largely listed as cytotoxic; HT-1080 IDH1 knockdown viability, ATP luminescence, 48 h;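 note: potency is the fitted concentration of half-maximal effect; 0% = DMSO wells and -100% = cell-free medium wells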
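In this qHTS, HT-1080 cells depleted of IDH1 are exposed for 48 h at 37 °C to compound titrations. Toxicity is scored from CellTiter-Glo luminescence, with DMSO as full viability and medium alone as none.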
* = called active by the depositor; u = inconclusive; x = no result shown. Unless noted, calls come from the whole dose curve; as a rule, active = well fitted curve in the direction sought with a large enough effect; inconclusive = small, poorly fitted or top-dose-only effect, or another doubt; inactive = no such curve, though single readings can be large; an effect the other way counts as inactive or inconclusive. Unless noted, % is set by controls: 0 for no effect and ±100 for the full control effect.

SMILES	DT40 TDP1 no CPT	IL-1B inflam inh	HT1080-NT tox	12-LOX inh	DT40 TDP1 CPT	HT1080 IDH1KD tx
Cc1ccc2nsnc2c1S(=O)(=O)N[C@@H]1CC[C@@H](N)C1	x	x	x	78%	x	x
COc1ccccc1CNC(=O)Nc1nc(C(N)Cc2ccc(Cl)cc2)cs1 (stereo not given)	u	-13	15µM*	-2%	u	21µM*
COc1ccccc1CN=C1NS(=O)(=O)C(c2ccc(C)c(C)c2)=C1C	x	x	x	7%	x	x
Cc1nc(Nc2ccccc2)[nH]c(=O)c1CCC(C)C	u	23	9%	-18%	7.3µM*	8%
C[n+]1ccccc1/C=N/O	2%	23	41%	u	0%	-2%
CCOC(=O)c1cnc(SCC(=O)c2ccccc2)nc1N	-25%	10	4%	u	u	1%
NS(=O)(=O)c1cccs1	x	x	x	17%	x	x
O=C(Nc1cccc(-n2cccn2)c1)C1CCCN(Cc2cccc(F)c2F)C1 (stereo not given)	21µM*	9	-1%	492%	23µM*	-5%
Cc1ccc(CN(C)C(=O)CSc2nc3ccccc3o2)o1	x	x	x	-22%	x	x
Cc1cc(C2=CC(=O)C[C@H](c3ccc(F)cc3)C2)ccc1F	u	-11	-11%	u	u	2%
Cc1cccc(COC[C@H](Cc2ccccc2)N2CCN(C(=O)c3cccc(Cl)c3)CCC2=O)c1	u	-8	-30%	-69%	u	u
O=C(NNc1nc(-c2ccccc2)cs1)c1cccs1	23µM*	-3	u	-9%	u	u
CCOc1ccc(N(CC(=O)Nc2cccc(OC)c2)S(=O)(=O)c2c(C)noc2C)cc1	18µM*	17	-9%	-1%	13µM*	-14%
O=C(CN1C(=O)C2(SCC(=O)N2c2ccc(Cl)cc2)c2ccccc21)NCCc1ccccc1 (stereo not given)	18µM*	x	x	-10%	u	x
C[n+]1ccc(C(c2c[nH]c3ccccc23)c2cc[n+](C)c3ccccc23)c2ccccc21	0.56µM*	x	x	x	0.56µM*	x
COc1ccc(/C=C2\Oc3cc(OC(=O)C(C)(C)C)ccc3C2=O)cc1	x	x	x	-22%	x	x
COc1cccc(C(=O)COc2cccc(NC(=O)c3ccco3)c2)c1	u	-13	-13%	6%	-27%	-10%
COc1ccc(-c2nc(CSc3nnc(C)n4c3cc3occc34)c(C)o2)cc1OC	12µM*	x	x	1%	10µM*	x
CC(=O)NCCC(=O)Nc1nc(-c2c[nH]c3ccccc23)cs1	u	-4	-18%	u	u	-13%
O=C(NNc1ncnc2sccc12)c1ccc(Cl)cc1	9.2µM*	8	u	455%	13µM*	0%
COCCN1C(=O)[C@H]2C[C@@]13O[C@H](c1ccc(C(F)(F)F)cc1)N=C3C[C@H](c1ccccc1)[C@H]2C	x	x	x	1%	x	x
Cc1cc(C)n(-c2ccc(C(=O)Nc3ccc(C)c(S(=O)(=O)N4CCOCC4)c3)cc2)n1	16µM*	-88*	u	-19%	u	u
